# Tested on: VDR:RXRa (NR concentration 270 nM, RXRa partner concentration 90 nM)
# Assay: PBM binding z-score (relative to random genomic background probes); higher = stronger binding; sequences stand for … in GC…GCGATTGACAGCGTAGAATGAAGG
# Description: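 Protein-binding microarray (Agilent 4x180K custom design, double-stranded 60-nt probes: 5' GC cap, 34-nt variable region, 24-nt constant primer region; full probe sequence given). Purified or IVT nuclear receptor:RXRα heterodimers (3:1 NR:RXRα, mostly 270:90 nM) or homodimers were incubated for 1 h in PBS with 2% milk and no ligand, then detected with Alexa488 antibodies. Fluorescence from o1-orientation probes (~5 replicates averaged) was converted to z-scores against 500 random hg19 background probes. Variable regions are seed direct-repeat (DR0–DR5) sites, all their single-nucleotide variants and half-site ablations.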
row,Sequence,PBM binding z-score
1,TCGAGTAGGTTAGTCGGGGCATTCGGCCAACATA,2.15
2,TCGAGTAGGTTAGGCGGGGCATTCAGCCAACATA,1.43
3,ATCTCTAGGTAAGCAAGTTCAGTGAATGCCGAAC,3.03
4,CCTACTGGGCCGAAGGTCATTGATTCCAATGCTC,2.51
5,CCTACTGGGCCAAAAAGGTCATTCATGCCGATAA,4.88
6,CCAGACAGGTAAGAAGGTAACTCAGCCTCGATTA,0.00354
7,GCAGACAGGTGAAACGCAGGTAGCTCAGGGTGGC,-0.649
8,CAAACTTGGTCACAGAGGTCAAAGTCCGTGCGTA,6.59
9,AGAATAAGGTTAAGATCAGGGAAACAGAATACAT,1.14
10,CCTACTGGGCCAAAGGTCATTAATTCCAATGCTC,4.22
11,CCTTACGAGTCACTCCAGGTTATAGCATCGGAGT,1.24
12,TCTTGTAGCTCAACAGGAGGTTAAGAAAGATCGA,0.0738
13,TCGAGTAGGTTACCAATGGGGAATTCAGCTTTCT,0.0458
14,ACAGACAGGTGATGAAGGTAATTCAGGCTATCAT,0.0212
15,AGTAAAAGTTCATCTAGGTAACGTAAGATATGCT,4.57
16,CTCGAAAGGTCGGTTGAGGTGAGCATACGGATAA,2.26
17,TCTGCTAGGTCAACGATGGTCTGCTAATCTGCTA,0.981
18,AGAACTAGGGCACGCTGAGTTGATAGCAGAGTAG,0.303
19,GATCGGAGGACAAGGTCAGAGCTTTGTCCGTAGA,1.44
20,CCTACTGGGCCATAGGTCATTGATTCCAATGCTC,2.17

row,Sequence,PBM binding z-score
1,ATATGTAGGTTAGCTGGGGGCATTCAGACTAGGC,4.08
2,AGTCACAGTTCACTAGGTAACGTAAGATTCAGCT,1.81
3,CCTTCTGGGCCAAAAAGGTCATTGATGCCGATAA,4.86
4,GCTTGTAGACCAAGGTTAAGAAAGACTAAGCTAA,0.0143
5,GCGACTGGGGCATCAGCAGGTTGCCATAACTTAA,-0.532
6,CCGAGTAGGTTATGGGGCAATCAGGCAACGGTGA,0.00491
7,TCATATAGGTTATACAGGTGAAAGTCGGCATCTA,2.48
8,TCAAATAGGTAAACAGGTGAAAGTCCGTAAGTTA,1.18
9,TCTTGTAGATCAACAGGAGGTGAAGAAAGATCGA,0.032
10,AGAATGAGGTTATTACGATCAGGGAATTGCGGTC,1.99
11,GGAGCGAGGGCAAAGTTGATAGCATCTGTCGACG,0.834
12,TCTAGTTGGTCAAAGGTCACACACTCGAAATGCG,5.37
13,TCAGACAGGTGAAAGTAACTCAGGTACGCAGTCG,0.591
14,TCGAGTAGGTTAACAATGGGGCATTCAGCTTTCT,0.406
15,TAGCCTAGGTTATTGGGCCAGTATAGTACGCATC,-0.034
16,CCTTACGGGTCCCGAGGTTATAGCACGACGAGCG,0.198
17,CTCGAAAGGTCGTGATCAGGTGAGTATACCAAAC,3.22
18,CCGACAGGGGCAAGGTTACCATAACGCACAGCCA,0.616
19,CTCGATAGGTCGGTTGAGGTGAGTATACGGATAA,0.436
20,CCTACTGGGCCAAAAAGGTCATTAATGCCGATAA,4.53

# — the supplement of paper PMC6555819
